# In the library only some 4.6% were active in any assay of this set; here they are far more common.
# TIM10 inh: growth inhibitors of isogenic TIM10 control yeast, primary screen, counter-screen for tim10-1 yeast inhibitor project, luminescence, uHTS. S. cerevisiae TIM10 strain growth, BacTiter-Glo luminescence, 24 h. inhibition, % at 10 µM. actives 1.4% (n = 330,000);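 active = inhibition of 40% or more at the single tested concentration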;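 also: wild-type TIM10 isogenic control strain grown at permissive 25 °C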
# NLRP3 yeast inh: NALP3 inflammasome inhibitors in reconstituted yeast, primary screen, luminescence, uHTS; AID 2825, 2010; Yeast reconstituted NLRP3/ASC/caspase-1, beta-gal luminescence, 24 h; actives 0.39% (n = 330,000); inhibition, % at 10 µM;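 active = inhibition of 50% or more; inactive = inhibition below 50%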;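 also: plate controls were induced DMSO wells for no effect and uninduced yeast grown without galactose for full effect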
# PfHsp90 set2: growth inhibition of PfHsp90-expressing yeast, primary screen, antimalarial PfHsp90 inhibitor project, S. cerevisiae, BacTiter-Glo luminescence, single point, set 2; BacTiter-Glo ATP, 48 h; yeast lacking PDR1 and PDR3 efflux regulators; inhibition, % at 9.4 µM; actives 0.32% (n = 310,000);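 active = every replicate shows inhibition above about 80%, whatever the replicate mean, limit read from the data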;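 also: 0% = DMSO neutral controls and 100% = 20 µM radicicol positive controls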
# tim23-1 inh: growth inhibitors of tim23-1 mutant yeast, primary screen, luminescence, uHTS. actives 1.3% (n = 330,000). AID 463212, 2010. S. cerevisiae tim23-1 growth, BacTiter-Glo luminescence, 24 h. inhibition, % at 20 µM;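 active = growth inhibition of the mutant yeast at or above 50%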;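 also: temperature-sensitive mutant grown at 25 °C; plate controls were DMSO-treated mutant yeast for no effect and medium wells lacking yeast for full effect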
# SKKanGAS inh: S. pyogenes SKKanGAS growth inhibitors in kanamycin, primary screen, streptokinase expression inhibitor project, SKKanGAS strain, BacTiter-Glo luminescence | AID 1662, 2009 | 6 h | actives 1.3% (n = 300,000) | inhibition, % at 7.5 µM;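 active = mean replicate score, as percent of positive control median, at least 50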;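 also: strain carries kanamycin resistance gene driven by streptokinase promoter and grows in 40 µg/ml kanamycin; loss of luminescence reflects streptokinase promoter inhibition or plain growth inhibition; 0% = median of DMSO wells and 100% = positive control at its reference dose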
# tim10-1 inh: growth inhibitors of tim10-1 mutant yeast, primary screen, luminescence, uHTS; S. cerevisiae tim10-1 ts strain growth, BacTiter-Glo, 24 h; actives 2.2% (n = 330,000); inhibition, % at 20 µM;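 active = inhibition of at least 40%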;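 also: mutant grown at 25 °C; 0% = DMSO wells with yeast and 100% = wells holding no yeast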
# NALP3 confirm: NALP3 inhibitors retested in yeast, confirmation, luminescence, single concentration; shares compounds with NLRP3 yeast inh; yeast expressing human NALP3; inhibition, % at 10 µM; actives 81% (n = 1,300); in the data active = inhibition above about 48%
# Casp1 ASC ctr: CASP1-PYCARD signaling inhibition in yeast, confirmatory test, counterassay for NLRP3 inhibitor program, one-dose. shares compounds with NLRP3 yeast inh. yeast expressing Caspase-1-ASC, luminescence counter screen. inhibition, % at 10 µM. actives 66% (n = 1,000). AID 488784, 2010
# NALP3 yeast rt: NALP3 inhibitors in yeast, repeat test, confirmation, luminescence, single concentration, retest | AID 488794, 2010 | inhibition, % at 10 µM | shares compounds with NLRP3 yeast inh | yeast expressing human NALP3, luminescence read-out | actives 53% (n = 1,000)
# Active calls of the source: *; . = not tested or not shown. Rule as the data show it, unless noted: active = inhibition above about 50%; inactive = the rest.
SMILES,TIM10 inh,NLRP3 yeast inh,PfHsp90 set2,tim23-1 inh,SKKanGAS inh,tim10-1 inh,NALP3 confirm,Casp1 ASC ctr,NALP3 yeast rt
COc1ccc(/C(N)=N/OC(=O)C2CCC(=O)N2S(=O)(=O)c2ccc(C)cc2)cc1OC (centres undefined),-32,2,-7,10,0,2,.,.,.
CC1C(=O)N2CCCc3cc(S(=O)(=O)N4CCN(c5ccc(F)cc5)CC4)cc1c32 (centres undefined),6,-2,7,9,-1,21,.,.,.
O=S(=O)(c1ccc(Cl)cc1)c1snnc1-c1ccccc1,-6,61*,49,31,15,13,72*,74*,66*
Cc1ccc(N=Nc2c(N)n[nH]c2N)cc1,5,12,-4,3,-3,4,.,.,.
Cc1ccc(CNc2cnn(C34CC5CC(CC(C5)C3)C4)c(=O)c2Cl)cc1,35,53*,-14,22,1,3,49*,6,25
CC(=O)OCC(=O)C1CCC2C3CC=C4CC(O)CCC4(C)C3CCC12C (centres undefined),23,74*,-2,30,.,21,81*,77*,66*
O=C(NCc1ccc2c(c1)OCO2)c1cc(=O)[nH]c2ccccc12,-6,4,2,-11,0,2,.,.,.
COc1cc(CCC(=O)N2CCN(c3cccc(C)c3C)CC2)cc(OC)c1OC,5,7,2,13,-1,31,.,.,.
CCOC(=O)N1CCC2(CC1)C(C#N)=C(N)Oc1n[nH]c(C)c12,-3,10,2,3,2,3,.,.,.
Cc1ccccc1C(=O)O/N=C/c1c(N2CCOCC2)n(C)c2ccccc12,18,66*,7,35,6,-1,83*,92*,79*
COc1cc(OC)cc(-c2cc3cc4c(cc3cn2)OCO4)c1,11,56*,-33,21,.,14,56*,50,43
COc1cccc(N2CC(C(=O)Nc3nnc(SCCN4CCOCC4)s3)CC2=O)c1 (centres undefined),8,5,4,-1,6,-6,.,.,.
COc1cc(NC(=O)CN2C(=O)CN(C)C2=O)c(C)cc1[N+](=O)[O-],7,81*,-8,-19,-4,12,34,.,.
O=C(COC(=O)C1CCN(c2ccc(C(F)(F)F)cn2)CC1)Nc1cccc(F)c1,16,11,-26,36,-5,38,.,.,.
CC1=C(C(=O)OCC2CCCO2)C(c2ccc(F)cc2)NC(=O)N1 (centres undefined),9,3,-6,4,.,1,.,.,.
Cc1c(CCC(=O)O)c(=O)oc2c(C)c3occ(-c4ccc(Br)cc4)c3cc12,6,23,-6,12,46,15,.,.,.
CCN(CC(=O)Nc1c(F)cccc1F)C(=O)c1ccc(COc2ccccc2)o1,15,16,2,20,3,6,.,.,.
Cc1ccc(Oc2cc(C)nc(-c3ccccc3O)n2)cc1,10,20,1,0,28,11,.,.,.
FC(F)(F)c1ccccc1CNCc1ccc2c(c1)OCO2,5,14,-7,-12,8,12,.,.,.
COc1ccccc1N1CCN(c2nccc(C)n2)CC1,-4,51*,17,26,14,12,63*,52*,40
COc1ccc(NCCC(O)c2ccc(Cl)cc2)cc1 (centres undefined),-15,59*,-13,-4,-4,-16,67*,49,46
Nc1c(-c2cccc(Cl)c2)cnn1-c1cccc(C(F)(F)F)c1,17,54*,12,31,32,17,73*,65*,50*
Cn1c(SCc2nc(-c3ccc(Cl)cc3)no2)nnc1-c1ccco1,5,53*,13,39,-6,21,66*,49,37
NCCC(=O)N1c2ccccc2Sc2ccccc21,-8,68*,-31,-5,-5,-12,78*,62*,77*
C=CCOc1c(Cl)cc(CNCCCN2CCOCC2)cc1OC,-20,21,6,-13,-1,-5,.,.,.
SMILES,TIM10 inh,NLRP3 yeast inh,PfHsp90 set2,tim23-1 inh,SKKanGAS inh,tim10-1 inh,NALP3 confirm,Casp1 ASC ctr,NALP3 yeast rt
CC(C)(C)c1csc(N/N=C/c2cccnc2)n1,19,58*,11,18,2,19,68*,76*,56*
COc1cccc2oc3cc(C#CC4(O)CCCCC4)ccc3c(=O)c12,0,57*,22,9,36,33,60*,62*,48
Nc1ccc(C#Cc2ccc3sc4ccccc4c(=O)c3c2)cc1,26,31,21,23,2,19,.,.,.
COc1ccc(-c2nnc(SCc3cccc(C#N)c3)o2)cc1,8,54*,3,21,-6,-24,37,.,.
CN(C(=O)c1nn(C)c2c1CSc1ccccc1-2)c1ccc(F)cc1,0,9,-1,37,-6,35,.,.,.
CSc1nc2ccc(NC(=O)c3ccco3)cc2s1,-38,51*,13,21,4,-71,58*,56*,54*
CC(C)c1nc2oc3c(NCc4cccnc4)ncnc3c2c2c1CCC2,10,-2,-10,-10,-22,26,.,.,.
CCCCCCN[C@H]1CCC2C3CC=C4C[C@@H](O)CC[C@]4(C)C3CC[C@@]21C (some centres undefined),-37,62*,-40,18,.,19,66*,.,.
Cc1cccc(-n2c(-c3ccc(Br)o3)n[nH]c2=S)c1,25,12,9,19,12,18,.,.,.
NCCC(=O)NCCc1cnc[nH]1,2,66*,-4,-7,.,-8,76*,63*,72*
COc1ccccc1NC(=O)Nc1cc(NC(=O)Nc2ccccc2OC)c(C)nc1C,10,-4,-1,-18,2,7,.,.,.
Cc1ccc(-c2cc(NC(=O)CCl)n(-c3ccccc3)n2)cc1,14,54*,-25,35,12,25,33,.,.
COc1ccc(CNCC(O)COc2ccc(C(C)(C)c3ccccc3)cc2)cc1 (centres undefined),-11,53*,12,38,5,-7,76*,.,.
O=C(c1sc2ccccc2c1Cl)N1CCN(c2ccc(F)cc2)CC1,32,0,0,8,14,28,.,.,.
CN(C)c1ccc(/C=C(\C#N)c2ccccn2)cc1,30,51*,20,33,8,29,34,.,.

# Bioassay records deposited in PubChem by several laboratories.
